The results in this text go back to PubChem BioAssay AID1259318 (Sanford-Burnham Center for Chemical Genomics, 2017).

SMILES strings stand for the structures. About 3,000 (0.81%) of roughly 370,000 compounds were called active.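 Rule for the calls: active = activity above about 14% (limit read from the data; passing the limit was not always enough); inactive = the rest.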 The list comes from a sample in which actives are over-represented; it also holds similar structures and randomly drawn compounds.

For the experiment, the target named is Nuclear receptor subfamily 1 group D member 1 (Homo sapiens) (UniProt P20393). In words: Rev-erbα–DNA interaction modulation – biochemical, FITC-DNA, fluorescence polarization, uHTS, primary screen (AID 1259318).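 Note: 0% = DMSO wells with 35 nM protein and 100% = DMSO wells with 750 nM protein.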 Conditions: Rev-erbα–FITC-DNA binding, 90 min, at 10 µM, hits give high values. Background: Polarisation of emitted light reports the rotation of a fluorescent probe.
Sequence of Nuclear receptor subfamily 1 group D member 1 (Homo sapiens) (P20393 whole entry, looked up): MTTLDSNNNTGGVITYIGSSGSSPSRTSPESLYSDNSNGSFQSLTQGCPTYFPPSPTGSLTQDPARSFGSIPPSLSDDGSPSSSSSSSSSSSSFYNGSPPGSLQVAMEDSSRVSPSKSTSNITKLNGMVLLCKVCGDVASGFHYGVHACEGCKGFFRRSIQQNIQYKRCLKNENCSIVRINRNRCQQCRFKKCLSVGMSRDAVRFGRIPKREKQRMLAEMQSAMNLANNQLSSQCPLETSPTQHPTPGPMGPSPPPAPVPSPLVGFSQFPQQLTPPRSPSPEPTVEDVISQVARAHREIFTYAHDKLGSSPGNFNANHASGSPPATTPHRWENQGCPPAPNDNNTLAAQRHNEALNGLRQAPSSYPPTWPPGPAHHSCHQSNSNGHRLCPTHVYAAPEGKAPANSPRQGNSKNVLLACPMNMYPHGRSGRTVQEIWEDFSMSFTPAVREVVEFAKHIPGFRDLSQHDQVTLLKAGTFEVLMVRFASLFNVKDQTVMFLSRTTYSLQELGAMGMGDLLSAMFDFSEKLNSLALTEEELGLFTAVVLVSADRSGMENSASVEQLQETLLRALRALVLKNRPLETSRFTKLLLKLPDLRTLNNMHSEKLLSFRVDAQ
For the compound `CC(=O)C1=C(C)N(Cc2ccc(Cl)cc2)C(=S)NC1c1ccc(F)cc1` (stereo not given), the activity was 0.1% (inactive).

`COc1ccc2sc(-c3ccc(S(C)(=O)=O)cc3)c(-c3ccc(C(N)=O)cc3)c2c1`: the activity was 29.1% (active).

With `O=C(NC1CCC1)c1ccc(C#Cc2cccc(F)c2)c[n+]1[O-]`, the activity is 1.34% (inactive).

On to `FCOC(C(F)(F)F)C(F)(F)F`, for which the activity was 2.75% (inactive).

Turning to `NC(=O)C1CCN(Cc2nc3c(Br)cc(Br)cc3c(=O)[nH]2)CC1`, the activity is -0.27% (inactive).

Regarding `Nc1cccc(OCCCCCOc2cccc(N)c2)c1`, the activity is 5% (inactive).

`CCC(C)C1(C2CCCC2)NC(=O)NC1=O` (stereo not given): the activity was 16.3% (active).

As for `CCOc1ncccc1C(=O)N(CC)CC(=O)Nc1ccc(NC(C)=O)cc1`, the activity was -1.37% (inactive).

Regarding `CCOC(=O)NC(=O)CSc1nnc(SCCC(=O)O)s1`, the activity is 0.79% (inactive).

Turning to `CC(C)C(C)NC(=O)COc1nc2ccccc2nc1N(C)C1CCCCC1` (stereo not given), the activity is 62.5% (active).

On to `Cc1cc(Br)ccc1NC(=O)c1cnc(N2CCN(c3ccccn3)CC2)c2ccccc12`, for which the activity is 0.52% (inactive).

For `Cc1[nH]c2ccccc2c1SCC(=O)Nc1nccs1`, the activity is 4.6% (inactive).

Consider `COc1ccc(CCNC(=O)CSc2nc(C)nc3c2oc2ccccc23)cc1OC`, for which the activity is -3.78% (inactive).

In the case of `Cc1ccc(CC(=O)Nc2cccc(C#N)c2)cc1`, the activity was 0.97% (inactive).

Regarding `CN(CC(=O)NCCc1ccc(F)cc1)CC(=O)Nc1ccc(F)c(F)c1F`, the activity is -0.12% (inactive).

For `CCN(CC)S(=O)(=O)c1ccc(OC(C)C)c(N)c1`, the activity is -2.29% (inactive).

Consider `CCCc1nc(SCC(=O)Nc2ccc(S(=O)(=O)N(C)C)cc2)c2ccccc2n1`, for which the activity was 28% (active).

For the compound `CCC(=O)Nc1ccc2c(c1)C(=O)N(C)[C@H]1CC[C@H](CC(=O)NCCOC)O[C@@H]1CO2`, the activity is 9.28% (inactive).

On to `COC(=O)c1ccccc1N=Nc1c(C)[nH][nH]c1=O`, for which the activity is 3.84% (inactive).

On to `C[C@H]1CCC/C=C/C(=O)c2c(O)cc(O)cc2CC(=O)O1`, for which the activity was -5.09% (inactive).

For the compound `O=C1NC(c2ccccc2)=NC1(Nc1ccccn1)C(F)(F)F` (stereo not given), the activity was -2.21% (inactive).

As to `O=C(CC1SC(=Nc2ccccc2)N(Cc2ccccn2)C1=O)Nc1cccc(Cl)c1` (stereo not given), the activity is 1.93% (inactive).

As for `COc1ccc(N(CC(=O)NCc2ccc(F)cc2)C(=O)CCC(=O)Nc2nccs2)cc1`, the activity is -2.56% (inactive).

For the compound `CCCc1nnc(NC(=O)CCC(=O)NC2CC2)s1`, the activity was -1.12% (inactive).

Take `CC1(C)CC2CC(C)(CN2c2ncnc3ccc(Br)cc23)C1` (stereo not given): the activity is 20.4% (active).

Take `CC(C(=O)O)c1ccc(C2CCCCC2)c2ccccc12` (stereo not given): the activity is -0.34% (inactive).

Consider `CN(C(=O)COc1ncnc2c1cnn2-c1ccccc1)C1CCCCC1`, for which the activity was 1.94% (inactive).

Take `CCCCCCCCCCCCCCCC(=O)O[C@@H]1[C@@H](O)[C@@H](O)C([C@H](NC(=O)[C@@H]2C[C@@H](CCC)CN2C)[C@H](C)Cl)O[C@@H]1SC` (stereo not given in full): the activity is -0.49% (inactive).

With `CCOC(=O)c1cn[nH]c1NC(=S)Nc1ccccc1`, the activity was -3.54% (inactive).

Take `Cc1ccc(S(=O)(=O)c2nnn3c2nc(N2CCN(c4ccccn4)CC2)c2ccccc23)cc1`: the activity is 87.8% (active).

Regarding `CS(=O)(=O)c1ccc2nc(NC(=O)c3ccc(N4CCCC4=O)cc3)sc2c1`, the activity was 41.6% (active).

Consider `CCSc1nnc(SCC(=O)NNC(=O)c2ccccc2F)s1`, for which the activity was -6.25% (inactive).

As for `O=C(NCc1ccco1)C1CCCN(S(=O)(=O)c2ccc(Cl)s2)C1` (stereo not given), the activity is -2.05% (inactive).

In the case of `CCN1/C(=C\c2ccc3ccccc3[n+]2CC)Sc2cc(C)ccc21`, the activity was 73.3% (active).

As for `C=CCNC(=O)c1ccc2c3n(nc2c1)-c1ccc(C)cc1CO3`, the activity was 0.44% (inactive).

Regarding `O=C(/C=C/c1ccc(Cl)cc1)Nc1ccc(Br)cn1`, the activity is -0.31% (inactive).

Consider `CCCCCCCCCOC1OC(CO)C(O)C(O)C1NC(C)=O` (stereo not given), for which the activity is 1.37% (inactive).

Regarding `CCn1c(=O)n2n(c1=O)[C@@]1(C=C3CCCC[C@H]32)N=C(NC(=O)c2ccccc2)N(Cc2ccccc2)[C@H]1Cc1ccccc1`, the activity is -9.89% (inactive).

With `CCC(=O)c1c(CC)c2n3c1=CC[C@H]3CC(Br)C=2` (stereo not given in full), the activity is 2.99% (inactive).

Consider `CCOC(=O)c1ccc(NC(=S)Nc2cc(C)cc(C)n2)cc1`, for which the activity is 25.7% (active).

As for `CCN(CC)CCCC(C)Nc1ccnc2cc(Cl)ccc12` (stereo not given), the activity was -0.22% (inactive).

In the case of `C/C(Cc1ccccc1)=N\NC(=O)CNC(=O)c1cccc(Br)c1`, the activity was -0.21% (inactive).

Regarding `O=C(NCc1ccc(Cl)cc1)c1cc(=O)nc2sc(-c3ccccc3)nn12`, the activity is 7.32% (inactive).

Take `COc1ccc(Cl)cc1-c1cc(C(=O)Nc2cc(OC)c(OC)c(OC)c2)[nH]n1`: the activity is 0.68% (inactive).

Consider `Cc1ccc2nc(SCc3nnc(-c4ccccc4[N+](=O)[O-])o3)c(C#N)cc2c1`, for which the activity was -0.86% (inactive).

Turning to `CCOC(=O)C1CCN(C(=O)C(C)(C)NC(=O)Nc2ccccc2Cl)CC1`, the activity is -6.49% (inactive).

`COc1cccc(N2CCN(CC(=O)Nc3ccnn3C3CCCC3)CC2)c1`: the activity was 5.07% (inactive).

Consider `Cc1cc(NC(=O)CSC2=NS(=O)(=O)c3cc(Cl)ccc3N2)no1`, for which the activity was -5.75% (inactive).

Consider `C=C(C)C(=O)O[C@H]1C/C(C)=C\C(=O)/C=C(\C)[C@H](O)[C@@H]2OC(=O)C(=C)[C@@H]21`, for which the activity is -13.3% (inactive).

Turning to `CCn1c(CNC(=O)c2ccco2)nnc1SCC(=O)Nc1cccc(F)c1`, the activity is -8.25% (inactive).

Take `CC(C)NC(=O)CCCn1c(=S)[nH]c2cc3c(cc2c1=O)OCO3`: the activity is -1.56% (inactive).

Regarding `COc1ccc(CCNC(=O)CSc2nc(-c3ccc(OC)c(OC)c3)ccc2C#N)cc1`, the activity was 56% (active).

As to `COc1cccc(N2CCN(CC(=O)N(C)Cc3ccc(F)cc3)CC2)c1`, the activity was -5.17% (inactive).

Take `CC(C)CN(C(=O)c1cccc(S(=O)(=O)N2CCCCC2)c1)C1CCS(=O)(=O)C1` (stereo not given): the activity is 5.44% (inactive).

On to `COC(=O)[C@]12CCCCC=C1N(Cc1ccccc1)C(=O)[C@H](CC(=O)NCc1ccc(C)o1)C2`, for which the activity was -2.87% (inactive).
